In PMC11006913:
Positions count from the first letter of the chain named.

What was measured:
Experiment in all cases: PBM; 200 nM protein, PBS
Settings in all cases: dsDNA, one strand shown
[1] = biological target: T1, SIX6 (Homo sapiens, UniProt O95475 114-200, L167M)
T1 sequence: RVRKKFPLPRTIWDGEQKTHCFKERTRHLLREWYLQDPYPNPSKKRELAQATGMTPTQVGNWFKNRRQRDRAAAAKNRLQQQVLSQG

[2] = biological target: T2, SIX6 (Homo sapiens, UniProt O95475 114-200, L143I)
T2 sequence: T1 sequence with L30I, M54L

[3] = biological target: T3, PAX4 (Homo sapiens, UniProt O43316 9-242)
T3 sequence: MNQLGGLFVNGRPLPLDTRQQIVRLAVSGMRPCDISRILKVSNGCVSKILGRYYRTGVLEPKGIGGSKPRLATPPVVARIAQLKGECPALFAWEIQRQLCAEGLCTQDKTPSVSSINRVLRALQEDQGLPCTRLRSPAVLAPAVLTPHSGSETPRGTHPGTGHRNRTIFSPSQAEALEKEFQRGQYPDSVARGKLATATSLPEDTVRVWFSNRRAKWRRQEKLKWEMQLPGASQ

[4] = biological target: T4, PAX4 (Homo sapiens, UniProt O43316 9-242, F177V)
T4 sequence: T3 sequence with F169V

[5] = biological target: T5, PAX4 (Homo sapiens, UniProt O43316 9-242, F177Y)
T5 sequence: T3 sequence with F169Y

[6] = biological target: VAX1 (Homo sapiens, UniProt Q5SQQ9 86-172)
[7] = biological target: VAX1 (Homo sapiens, UniProt Q5SQQ9 86-172, T142I)
[8] = biological target: T6, PAX4 (Homo sapiens, UniProt O43316 9-242, R227W)
T6 sequence: T3 sequence with R219W

[9] = biological target: VAX1 (Homo sapiens, UniProt Q5SQQ9 86-172, K157R)
[10] = biological target: T7, NKX2-4 (Homo sapiens, UniProt Q9H2Z4 175-261)
T7 sequence: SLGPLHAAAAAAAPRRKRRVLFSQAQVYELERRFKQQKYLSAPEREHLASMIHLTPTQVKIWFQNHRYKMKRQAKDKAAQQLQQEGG

[11] = biological target: HOXB6 (Homo sapiens, UniProt P17509 132-218, K202E)
[12] = biological target: HOXB6 (Homo sapiens, UniProt P17509 132-218)
[13] = biological target: T8, NKX2-6 (Homo sapiens, UniProt A6NCS4 118-204, R150C)
T8 sequence: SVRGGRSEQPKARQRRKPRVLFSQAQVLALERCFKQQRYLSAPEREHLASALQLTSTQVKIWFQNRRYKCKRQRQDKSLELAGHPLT

[14] = biological target: HOXA2 (Homo sapiens, UniProt O43364 129-215, R185T)
[15] = biological target: HOXA2 (Homo sapiens, UniProt O43364 129-215, R185K)
[16] = biological target: HOXA2 (Homo sapiens, UniProt O43364 129-215, Y150S)
[17] = biological target: HOXA2 (Homo sapiens, UniProt O43364 129-215)
[18] = biological target: ALX1 (Homo sapiens, UniProt Q15699 118-204, L144V)
[19] = biological target: ALX1 (Homo sapiens, UniProt Q15699 118-204, L144R)
[20] = biological target: NKX3-2 (Homo sapiens, UniProt P78367 192-278, P234S)
[21] = biological target: ALX1 (Homo sapiens, UniProt Q15699 118-204)
[22] = biological target: NKX3-2 (Homo sapiens, UniProt P78367 192-278)
[23] = biological target: ALX3 (Homo sapiens, UniProt O95076 139-225, N203Q)
[24] = biological target: ALX3 (Homo sapiens, UniProt O95076 139-225)
[25] = biological target: ALX3 (Homo sapiens, UniProt O95076 139-225, N203S)
[26] = biological target: T9, SIX6 (Homo sapiens, UniProt O95475 114-200, L143M)
T9 sequence: T1 sequence with L30M, M54L

Sequence of HOXB6 (Homo sapiens, UniProt P17509 132-218) (P17509 132-218): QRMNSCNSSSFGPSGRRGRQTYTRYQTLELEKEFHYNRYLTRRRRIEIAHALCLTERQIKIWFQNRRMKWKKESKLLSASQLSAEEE
Sequence of HOXB6 (Homo sapiens, UniProt P17509 132-218, K202E) (P17509 132-218 K202E): as the sequence (P17509 132-218) above, with K71E counted along it
Sequence of ALX3 (Homo sapiens, UniProt O95076 139-225, N203S) (O95076 139-225 N203S): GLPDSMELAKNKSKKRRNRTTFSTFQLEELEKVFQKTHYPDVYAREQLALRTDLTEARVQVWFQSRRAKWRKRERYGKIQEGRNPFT
Sequence of ALX3 (Homo sapiens, UniProt O95076 139-225, N203Q) (O95076 139-225 N203Q): as the sequence (O95076 139-225 N203S) above, with S65Q counted along it
Sequence of HOXA2 (Homo sapiens, UniProt O43364 129-215, Y150S) (O43364 129-215 Y150S): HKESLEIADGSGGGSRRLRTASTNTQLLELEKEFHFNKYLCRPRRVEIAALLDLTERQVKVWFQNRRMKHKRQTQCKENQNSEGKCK
Sequence of ALX3 (Homo sapiens, UniProt O95076 139-225) (O95076 139-225): as the sequence (O95076 139-225 N203S) above, with S65N counted along it
Sequence of HOXA2 (Homo sapiens, UniProt O43364 129-215) (O43364 129-215): as the sequence (O43364 129-215 Y150S) above, with S22Y counted along it
Sequence of HOXA2 (Homo sapiens, UniProt O43364 129-215, R185T) (O43364 129-215 R185T): as the sequence (O43364 129-215 Y150S) above, with S22Y, R57T counted along it
Sequence of VAX1 (Homo sapiens, UniProt Q5SQQ9 86-172) (Q5SQQ9 86-172): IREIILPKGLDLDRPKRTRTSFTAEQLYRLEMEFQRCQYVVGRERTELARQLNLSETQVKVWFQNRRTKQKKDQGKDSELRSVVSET
Sequence of NKX3-2 (Homo sapiens, UniProt P78367 192-278, P234S) (P78367 192-278 P234S): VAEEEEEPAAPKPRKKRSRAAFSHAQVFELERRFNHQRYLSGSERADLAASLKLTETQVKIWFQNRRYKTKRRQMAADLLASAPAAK
Sequence of NKX3-2 (Homo sapiens, UniProt P78367 192-278) (P78367 192-278): as the sequence (P78367 192-278 P234S) above, with S43P counted along it
Sequence of ALX1 (Homo sapiens, UniProt Q15699 118-204) (Q15699 118-204): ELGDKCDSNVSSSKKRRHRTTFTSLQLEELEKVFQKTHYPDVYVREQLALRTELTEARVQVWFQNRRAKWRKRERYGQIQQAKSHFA
Sequence of VAX1 (Homo sapiens, UniProt Q5SQQ9 86-172, T142I) (Q5SQQ9 86-172 T142I): as the sequence (Q5SQQ9 86-172) above, with T57I counted along it
Sequence of ALX1 (Homo sapiens, UniProt Q15699 118-204, L144V) (Q15699 118-204 L144V): as the sequence (Q15699 118-204) above, with L27V counted along it
Sequence of HOXA2 (Homo sapiens, UniProt O43364 129-215, R185K) (O43364 129-215 R185K): as the sequence (O43364 129-215 Y150S) above, with S22Y, R57K counted along it
Sequence of VAX1 (Homo sapiens, UniProt Q5SQQ9 86-172, K157R) (Q5SQQ9 86-172 K157R): as the sequence (Q5SQQ9 86-172) above, with K72R counted along it
Sequence of ALX1 (Homo sapiens, UniProt Q15699 118-204, L144R) (Q15699 118-204 L144R): as the sequence (Q15699 118-204) above, with L27R counted along it

In the case of CCGTATCG, the binding signal [1] is reported as 9.97 upbm affinity estimate (log intensity, higher = more binding, comparable within an allelic series).
ACCGATAC was tested, and the binding signal [1] was 10.2 upbm affinity estimate (log intensity, higher = more binding, comparable within an allelic series).
For ATATACTC, the binding signal [1] was 10.7 upbm affinity estimate (log intensity, higher = more binding, comparable within an allelic series) and the binding signal [2] was 10.4 upbm affinity estimate (log intensity, higher = more binding, comparable within an allelic series).
With AATTGCGA the binding signal [3] was 10.7 upbm affinity estimate (log intensity, higher = more binding, comparable within an allelic series), the binding signal [4] was 9.91 upbm affinity estimate (log intensity, higher = more binding, comparable within an allelic series) and the binding signal [5] was 10 upbm affinity estimate (log intensity, higher = more binding, comparable within an allelic series). The binding signal [6] was 9.89 upbm affinity estimate (log intensity, higher = more binding, comparable within an allelic series), the binding signal [7] was 9.67 upbm affinity estimate (log intensity, higher = more binding, comparable within an allelic series) and the binding signal [8] was 10.1 upbm affinity estimate (log intensity, higher = more binding, comparable within an allelic series). For the same sequence, the binding signal [9] was 9.62 upbm affinity estimate (log intensity, higher = more binding, comparable within an allelic series).
In the case of GTATCGAA, the binding signal [1] is reported as 10.2 upbm affinity estimate (log intensity, higher = more binding, comparable within an allelic series).
With CGGATATA the binding signal [1] was 10.8 upbm affinity estimate (log intensity, higher = more binding, comparable within an allelic series).
In the case of ACTAACTA, the binding signal [3] is reported as 10.8 upbm affinity estimate (log intensity, higher = more binding, comparable within an allelic series), the binding signal [4] is reported as 10.1 upbm affinity estimate (log intensity, higher = more binding, comparable within an allelic series) and the binding signal [5] is reported as 10.1 upbm affinity estimate (log intensity, higher = more binding, comparable within an allelic series). The binding signal [8] was 10.2 upbm affinity estimate (log intensity, higher = more binding, comparable within an allelic series).
For GAATTGAA, the binding signal [3] was 10.6 upbm affinity estimate (log intensity, higher = more binding, comparable within an allelic series), the binding signal [4] was 10.1 upbm affinity estimate (log intensity, higher = more binding, comparable within an allelic series) and the binding signal [8] was 10.1 upbm affinity estimate (log intensity, higher = more binding, comparable within an allelic series).
In the case of AGGTATAT, the binding signal [1] is reported as 10.8 upbm affinity estimate (log intensity, higher = more binding, comparable within an allelic series).
For GTATCGAC, the binding signal [1] was 9.96 upbm affinity estimate (log intensity, higher = more binding, comparable within an allelic series).
With CGTATCGC the binding signal [1] was 10 upbm affinity estimate (log intensity, higher = more binding, comparable within an allelic series).
AGGGGTCA was tested, and the binding signal [10] was 11.2 upbm affinity estimate (log intensity, higher = more binding, comparable within an allelic series).
With CGTATCAG the binding signal [1] was 10.2 upbm affinity estimate (log intensity, higher = more binding, comparable within an allelic series).
For CATATCGA, the binding signal [1] was 10.2 upbm affinity estimate (log intensity, higher = more binding, comparable within an allelic series).
In the case of CGTATCGA, the binding signal [1] is reported as 10 upbm affinity estimate (log intensity, higher = more binding, comparable within an allelic series).
For GAGATATA, the binding signal [1] was 10.8 upbm affinity estimate (log intensity, higher = more binding, comparable within an allelic series).
TTAGTCAA was tested, and the binding signal [3] was 10.9 upbm affinity estimate (log intensity, higher = more binding, comparable within an allelic series), the binding signal [4] was 10.1 upbm affinity estimate (log intensity, higher = more binding, comparable within an allelic series) and the binding signal [5] was 10.2 upbm affinity estimate (log intensity, higher = more binding, comparable within an allelic series). For the same sequence, the binding signal [8] was 10.2 upbm affinity estimate (log intensity, higher = more binding, comparable within an allelic series).
GGGGGATA was tested, and the binding signal [1] was 10.8 upbm affinity estimate (log intensity, higher = more binding, comparable within an allelic series).
AAAACCAT was tested, and the binding signal [3] was 10.5 upbm affinity estimate (log intensity, higher = more binding, comparable within an allelic series), the binding signal [5] was 9.98 upbm affinity estimate (log intensity, higher = more binding, comparable within an allelic series) and the binding signal [8] was 10.1 upbm affinity estimate (log intensity, higher = more binding, comparable within an allelic series).
In the case of ATCTATAC, the binding signal [1] is reported as 10.7 upbm affinity estimate (log intensity, higher = more binding, comparable within an allelic series), the binding signal [2] is reported as 10.4 upbm affinity estimate (log intensity, higher = more binding, comparable within an allelic series) and the binding signal [5] is reported as 10.4 upbm affinity estimate (log intensity, higher = more binding, comparable within an allelic series).
With CGTTATGC the binding signal [3] was 10.3 upbm affinity estimate (log intensity, higher = more binding, comparable within an allelic series) and the binding signal [8] was 9.97 upbm affinity estimate (log intensity, higher = more binding, comparable within an allelic series).
With AATATACC the binding signal [1] was 10.9 upbm affinity estimate (log intensity, higher = more binding, comparable within an allelic series).
TATATCCA was tested, and the binding signal [1] was 10.7 upbm affinity estimate (log intensity, higher = more binding, comparable within an allelic series).
ATATACCA was tested, and the binding signal [1] was 10.7 upbm affinity estimate (log intensity, higher = more binding, comparable within an allelic series).
For AATAACGG, the binding signal [3] was 10.8 upbm affinity estimate (log intensity, higher = more binding, comparable within an allelic series), the binding signal [4] was 10 upbm affinity estimate (log intensity, higher = more binding, comparable within an allelic series) and the binding signal [5] was 10.1 upbm affinity estimate (log intensity, higher = more binding, comparable within an allelic series). For the same sequence, the binding signal [8] was 10.1 upbm affinity estimate (log intensity, higher = more binding, comparable within an allelic series).
With ACGCCGCG the binding signal [11] was 9.12 upbm affinity estimate (log intensity, higher = more binding, comparable within an allelic series) and the binding signal [12] was 9.15 upbm affinity estimate (log intensity, higher = more binding, comparable within an allelic series).
With ACGGGCCT the binding signal [11] was 8.87 upbm affinity estimate (log intensity, higher = more binding, comparable within an allelic series), the binding signal [13] was 9.14 upbm affinity estimate (log intensity, higher = more binding, comparable within an allelic series) and the binding signal [12] was 8.95 upbm affinity estimate (log intensity, higher = more binding, comparable within an allelic series).
With CAGCAGGG the binding signal [11] was 9.1 upbm affinity estimate (log intensity, higher = more binding, comparable within an allelic series), the binding signal [14] was 7.49 upbm affinity estimate (log intensity, higher = more binding, comparable within an allelic series) and the binding signal [15] was 10.3 upbm affinity estimate (log intensity, higher = more binding, comparable within an allelic series). The binding signal [16] was 10.3 upbm affinity estimate (log intensity, higher = more binding, comparable within an allelic series), the binding signal [17] was 7.08 upbm affinity estimate (log intensity, higher = more binding, comparable within an allelic series) and the binding signal [12] was 9.13 upbm affinity estimate (log intensity, higher = more binding, comparable within an allelic series).
AGGCGCTC was tested, and the binding signal [11] was 9.06 upbm affinity estimate (log intensity, higher = more binding, comparable within an allelic series), the binding signal [18] was 6.32 upbm affinity estimate (log intensity, higher = more binding, comparable within an allelic series) and the binding signal [19] was 6.29 upbm affinity estimate (log intensity, higher = more binding, comparable within an allelic series). For the same sequence, the binding signal [20] was 10.5 upbm affinity estimate (log intensity, higher = more binding, comparable within an allelic series), the binding signal [21] was 6.17 upbm affinity estimate (log intensity, higher = more binding, comparable within an allelic series) and the binding signal [12] was 8.87 upbm affinity estimate (log intensity, higher = more binding, comparable within an allelic series). The binding signal [22] was 10.6 upbm affinity estimate (log intensity, higher = more binding, comparable within an allelic series).
For ACTATTGA, the binding signal [11] was 9.51 upbm affinity estimate (log intensity, higher = more binding, comparable within an allelic series), the binding signal [23] was 8.21 upbm affinity estimate (log intensity, higher = more binding, comparable within an allelic series) and the binding signal [24] was 9.1 upbm affinity estimate (log intensity, higher = more binding, comparable within an allelic series). For the same sequence, the binding signal [25] was 8.3 upbm affinity estimate (log intensity, higher = more binding, comparable within an allelic series) and the binding signal [12] was 10.1 upbm affinity estimate (log intensity, higher = more binding, comparable within an allelic series).
In the case of ATCTGATC, the binding signal [26] is reported as 11 upbm affinity estimate (log intensity, higher = more binding, comparable within an allelic series) and the binding signal [2] is reported as 10.4 upbm affinity estimate (log intensity, higher = more binding, comparable within an allelic series).
For TAATATTA, the binding signal [11] was 10 upbm affinity estimate (log intensity, higher = more binding, comparable within an allelic series), the binding signal [23] was 8.61 upbm affinity estimate (log intensity, higher = more binding, comparable within an allelic series) and the binding signal [25] was 8.68 upbm affinity estimate (log intensity, higher = more binding, comparable within an allelic series).
